# Data published in PMC12136788.
# Where a chain is given by its changes, count along the chain named. In all, about 5,800 sequences were measured (“enrichment r”: median about 0.54, highest 2% from about 16 on). The sample holds the highest values, similar sequences and a random draw of the others, so the mix is not that of the screen.
# B1: chr11:70485313:70487720:-|CDS|ENSG00000162105|control|control|control (ssRNA)
# RNA: GGGAGUUCUACAGUCCGACGAUCUGGGGCGACGUCACAGAGAUCAAAAGCCCGAUUCUCUCAGGCCCAAAGGCAAACGUUAUUAGUGAAUUGAACUCUAUCCUACAGCAAAUGAACCGAGAGAAAUUGGCAAAGCCGGGGGAACAACAGAGGAUUGAGCAUCA
# B2: chr3:58425360:58425463:+|3pUTR|ENSG00000168297|unk|FALSE|unique (ssRNA)
# RNA: GGGAGUUCUACAGUCCGACGAUCAGACAGCUCCUAGAAACAUUCCUCUUACAGUUCAUUUCUCUAAAGCAUUUUCUGAUUCUUAGAUAACUCCAAUUUUUGCUACCUUUAUCUUAGACAUUAACACUAUAGCCCAAAGCAUAGCAACAGAGGAUUGAGCAUCA
# B3: chr19:38730201:38730298:+|3pUTR|ENSG00000130402|msi1_unk|FALSE|overlapping (ssRNA)
# RNA: GGGAGUUCUACAGUCCGACGAUCCAGAGAAUUACUAUUUACUUUAUUAACUUACGGAUUUAUUAUAUAAAUAUAUAUUCACCUAGCAACAUAUCUCUGCCGUCUCUCCUGCUCUCAUAAUGAAGACAUAGCCGAUUCUCUGCCCAACAGAGGAUUGAGCAUCA
# B4: chr4:56461171:56461272:+|3pUTR|ENSG00000128050|msi1|FALSE|bound_elsewhere (ssRNA)
# RNA: GGGAGUUCUACAGUCCGACGAUCCUUCUGUAACCACAGUGACUACAAGUAGUUCUUUCUCUAUUGAAUUAUUAGGUCCAGAAUAGAAGAUGUCAUUGUACACUUUAUUUCCCUCACACUGUGUUAUGCUCUGAUGUGCUAUGCCAACAGAGGAUUGAGCAUCA
# B5: chr19:18196783:18197469:-|three_prime_utr|ENSG00000105649|control|control|control (ssRNA)
# RNA: GGGAGUUCUACAGUCCGACGAUCACUACCCGGGCCUGACCCGGCCCCUACCAGCCACGGGCACAAGACCCCUGCUCCUGACUUAGCCCGUCACCCUUAUUUAUUAUUGUAGCUAUUUAUUUAUUUAUUGAAGAUGUCCCCCAGCAACAGAGGAUUGAGCAUCA
# B6: chr11:613205:613595:-|three_prime_utr|ENSG00000185507|control|control|control (ssRNA)
# RNA: GGGAGUUCUACAGUCCGACGAUCCUGCACGUUCCUAUACGGCCCCCCAGACCCAGCUGUCCGGGCCACAGACCCCCAGCAGGUAGCAUUCCCCAGCCCUGCCGAGCUCCCGGACCAGAAGCAGCUGCGCUACACGGAGGAACUCAACAGAGGAUUGAGCAUCA
# B7: chr16:66721972:66722075:-|3pUTR|ENSG00000135720|unk|FALSE|unique (ssRNA)
# RNA: GGGAGUUCUACAGUCCGACGAUCUUUUUAAUUCAGUUUUUUAAAAAAACAAAUGUAUUGUGGCUUCCAGUUACCAGGUUGUCUAGGUAAUGACAGUAAACUGACUGUAGAAUGAUAAUUGUGGUAUAGUGACCAAUAGAUGCCCAACAGAGGAUUGAGCAUCA
# B8: chr12:66123492:66123593:-|3pUTR|ENSG00000139233|msi1|FALSE|unique (ssRNA)
# RNA: GGGAGUUCUACAGUCCGACGAUCAUGCUACCCAAUAUCCAGUUAUAAUCAGGCCUCAACGUUCUGUCAGGUAUUAAUAUGGUUAGAAUUGUUCUUACAACUGGUAAUUAUAGUCAAUAGAGAUAAAACAGAUGAUGUACUGACCAACAGAGGAUUGAGCAUCA
# B9: chr7:20410151:20410448:+|3pUTR|ENSG00000105855|msi1|FALSE|unique (ssRNA)
# RNA: GGGAGUUCUACAGUCCGACGAUCACUAGUGUCGUUGUAGCACUUUACUGUAAUAUAUAACUUAUUUAGAUCAGCAUAGAAUGUAGAUCCUCUGAAGAGCACUGAUUACACUUUACAGGUACCUGUUAUCCCUACGCUUCCCAGCAACAGAGGAUUGAGCAUCA
# B10: ENSG00000154556:stop:overlap|stop_codon|ENSG00000154556|stop_codon|NA|stop_codon (ssRNA)
# RNA: GGGAGUUCUACAGUCCGACGAUCCUUCUUCCCCAUCAAGAGCAAAAGUUACUCAGGGCUCAACGGCAACCCCUCCAGUGAGUUAGAUUACUGUAGCACUUACAGACAGCACUUGGAUGUCCCUCGGGACUCACCAAGAGCCAUCAACAGAGGAUUGAGCAUCA
# B11: chr12:66123492:66123593:-|3pUTR|ENSG00000139233|msi1|total|mutant (ssRNA)
# RNA: B8 RNA with U83C, A84C, U110C, A111C, U117C, A118C
# B12: chr7:20410151:20410448:+|3pUTR|ENSG00000105855|msi1|total|mutant (ssRNA)
# RNA: B9 RNA with U26C, A27C, U37C, A38C, U66C, A67C, U76C, A77C, U83C, A84C
# B13: chr19:38730201:38730298:+|3pUTR|ENSG00000130402|msi1_unk|total|mutant (ssRNA)
# RNA: B3 RNA with U83C, A84C, U128C, A129C
# Target: MSI1 full-length (mouse, UniProt Q61474 1-362)
# Test: nsRBNS (natural sequence RNA bind-n-seq); RBNS binding buffer (assumed for nsRBNS): 25 mM Tris pH 7.5, 150 mM KCl, 3 mM MgCl2, 0.01% Triton X-100, 500 ug/ml BSA, 20 U/ml SUPERase-In, 4 C; UNK is unkempt and MSI1 is Musashi-1; names of the RNAs are library labels; protein concentration not given here; high values mean tight binding
# Chain of MSI1 full-length (Q61474 whole entry): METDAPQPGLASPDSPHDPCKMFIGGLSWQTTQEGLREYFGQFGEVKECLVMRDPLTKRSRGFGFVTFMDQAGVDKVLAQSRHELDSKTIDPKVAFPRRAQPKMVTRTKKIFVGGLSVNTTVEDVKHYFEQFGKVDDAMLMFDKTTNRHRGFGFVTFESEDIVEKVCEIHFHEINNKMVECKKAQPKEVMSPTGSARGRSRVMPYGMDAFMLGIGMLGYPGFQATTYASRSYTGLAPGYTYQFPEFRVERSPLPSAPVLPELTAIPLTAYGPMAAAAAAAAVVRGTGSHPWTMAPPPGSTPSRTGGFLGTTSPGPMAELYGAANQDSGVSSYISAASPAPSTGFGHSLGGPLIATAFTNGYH
row,Binder,binding signal
1,B1,0.762 enrichment R
2,B2,8.08 enrichment R
3,B3,39.3 enrichment R
4,B4,1.03 enrichment R
5,B5,48.8 enrichment R
6,B6,0.649 enrichment R
7,B7,9.43 enrichment R
8,B8,17.7 enrichment R
9,B9,16.1 enrichment R
10,B10,0.595 enrichment R
11,B11,0.303 enrichment R
12,B12,0.529 enrichment R
13,B13,5.81 enrichment R
